Records with an inconclusive call do not appear. Active and inactive are the calls of the source. How the source made its calls: active means hit-call score of the fitted dose curve at least 0.9, where 1 is the maximum; inconclusive means response in the unintended direction; inactive means score below 0.9.
These molecules were tested against human Retinoid X Receptor beta (RXRb), RXRB (gene 6257) (UniProt P28702) (assay: ATG_RXRb_TRANS: Attagene TRANS-FACTORIAL HepG2 Assay for human Retinoid X Receptor beta (RXRb) (AID 2283013)).
Protocol: ATG_TRANS is a cell-based, multiplexed-readout assay that uses HepG2, a human liver cell line, with measurements taken at 24 hours after chemical dosing in a 24-well plate.ATG_RXRb_TRANS is one of 30 assay component(s) measured or calculated from the ATG_TRANS assay. It is designed to make measurements of mRNA induction, a form of inducible reporter, as detected with fluorescence intensity signals by Reverse transcription polymerase chain reaction (RT-PCR) and Capillary electrophoresis technology.Data from the assay component ATG_RXRb_TRANS was analyzed into 1 assay endpoint. This assay endpoint, ATG_RXRb_TRANS, was analyzed in the positive analysis fitting direction relative to DMSO as the negative control and baseline of activity. Using a type of inducible reporter, measures of mRNA for gain-of-signal activity can be used to understand the reporter gene at the transcription factor-level as they relate to the gene RXRB. Furthermore, this assay endpoint can be referred to as a primary readout, because this assay has produced multiple assay endpoints where this one serves a reporter gene function. To generalize the intended target to other relatable targets, this assay endpoint is annotated to the nuclear receptor intended target family, where the subfamily is non-steroidal.
Human liver HepG2 cells are transiently transfected with multiple reporter transcription units (MRTUs) in 6-well plates using FuGene 6 reagent (Roche; 3 ml FuGene/1 mg DNA). The MRTU constructs are regulated by a cis-regulating element (promoter). […] A major difference between the CIS and TRANS system is that in CIS activities of endogenous TFs are measured, whereas the TRANS assay evaluates changes in activities of exogenous, chimeric NR-Gal4 proteins. […] At the end of 24 hour incubation, total RNA was isolated using TriZol reagent (Invitrogen). The isolated RNA is then reverse-transcribed using oligo(dT) primer and Mo-MLV reverse transcriptase (Invitrogen) with DNAse I (Ambion) treatment for 30 min. The one-tenth of the produced cDNA was amplified by PCR using Taq DNA polymerase (Invitrogen) and two reporter sequence-specific primers. The PCR products were fluorescently labeled by primer extension with 6-arboxyfluorescein (6-FAM) 5'-labeled reporter sequence-specific primer (2 min at 95 C, 20 s at 68 C and 10 min at 72 C) and these products were digested with 5U of HpaI (New England Biolabs) for 2h at 37 C. The fragments were purified using Qiaquick PCR columns (Qiagen), analyzed on an ABI 3130xL genetic analyzer (Applied Biosystems) with peak positions identified by using a set of X-rhodamine (ROX)-labeled MapMarker1000 molecular weight standards (BioVentures). The raw capillary electrophoresis data was processed using Attagraph software (Attagene).

human Retinoid X Receptor beta (RXRb), RXRB (gene 6257), sequence (P28702 whole entry, looked up): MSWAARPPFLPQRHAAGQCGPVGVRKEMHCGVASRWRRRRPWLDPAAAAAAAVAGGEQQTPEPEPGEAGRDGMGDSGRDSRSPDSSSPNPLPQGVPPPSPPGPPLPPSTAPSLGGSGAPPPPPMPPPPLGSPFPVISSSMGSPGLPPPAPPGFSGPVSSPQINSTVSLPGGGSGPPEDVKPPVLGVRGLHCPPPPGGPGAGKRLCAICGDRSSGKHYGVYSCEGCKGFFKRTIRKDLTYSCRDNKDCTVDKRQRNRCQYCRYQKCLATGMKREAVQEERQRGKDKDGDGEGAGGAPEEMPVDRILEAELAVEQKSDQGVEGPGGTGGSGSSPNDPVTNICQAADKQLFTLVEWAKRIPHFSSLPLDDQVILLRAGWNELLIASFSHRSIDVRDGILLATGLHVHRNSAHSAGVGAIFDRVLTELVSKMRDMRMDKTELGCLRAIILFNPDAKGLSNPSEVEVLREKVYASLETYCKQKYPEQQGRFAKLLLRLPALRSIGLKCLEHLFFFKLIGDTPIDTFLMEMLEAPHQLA

Row | Structure (SMILES) | outcome | AC50
1 | OC(c1ccc(Cl)cc1)(c1ccc(Cl)cc1)C(Cl)(Cl)Cl | inactive | –
2 | CO/N=C(/C1=NOCCO1)c1ccccc1Oc1ncnc(Oc2ccccc2Cl)c1F | inactive | –
3 | COC(=O)c1c(C(F)F)nc(C(F)(F)F)c(C2=NCCS2)c1CC(C)C | inactive | –
4 | CC(C)N1C(=O)c2ccccc2NS1(=O)=O | inactive | –
5 | CCCCC(C#N)(Cn1cncn1)c1ccc(Cl)cc1 (stereo not given) | inactive | –
6 | CSC(=O)c1c(C(F)F)nc(C(F)(F)F)c(C(=O)SC)c1CC(C)C | – | 15.1 µM (active)
7 | CC(C)Nc1nc(Cl)nc(NC(C)C)n1 | inactive | –
8 | O=c1n(Cl)c(=O)n(Cl)c(=O)n1Cl | inactive | –
9 | CCSC(=O)N1CCCCCC1 | inactive | –
10 | O=C1C2CC=CCC2C(=O)N1SC(Cl)(Cl)Cl (stereo not given) | inactive | –
11 | Nc1c(Cl)c(Cl)nc(C(=O)O)c1Cl | inactive | –
12 | CCCCOCN(C(=O)CCl)c1c(CC)cccc1CC | inactive | –
13 | COP(=S)(OC)SCn1nnc2ccccc2c1=O | inactive | –
14 | CCOc1cc(C(C)(C)C)ccc1C1COC(c2c(F)cccc2F)=N1 (stereo not given) | inactive | –
15 | Nc1c(Cl)c(F)nc(OCC(=O)O)c1Cl | inactive | –
16 | COP(=S)(OC)Oc1ccc([N+](=O)[O-])c(C)c1 | inactive | –
17 | CC1(C)CCC(=Cc2ccc(Cl)cc2)C1(O)Cn1cncn1 (stereo not given) | inactive | –
18 | CS(=O)(=O)c1ccc(C(=O)C2C(=O)CCCC2=O)c([N+](=O)[O-])c1 | inactive | –
19 | CC1(C)C(C=C(Cl)Cl)C1C(=O)OC(C#N)c1cccc(Oc2ccccc2)c1 (stereo not given) | inactive | –
20 | COc1ccc(-c2ccccc2)cc1NNC(=O)OC(C)C | inactive | –

Row | Structure (SMILES) | outcome | AC50
21 | CCOc1nc(C(Cl)(Cl)Cl)ns1 | inactive | –
22 | N#CN=C1SCCN1Cc1ccc(Cl)nc1 | inactive | –
23 | CC1(C)C(C(=O)OC(C#N)c2cccc(Oc3ccccc3)c2)C1(C)C (stereo not given) | inactive | –
24 | Cc1c(COC(=O)[C@@H]2[C@H](/C=C(\Cl)C(F)(F)F)C2(C)C)cccc1-c1ccccc1 | inactive | –
25 | CNC(=O)Oc1cccc2ccccc12 | inactive | –
26 | Cn1c(-c2ccccc2)cc(-c2ccccc2)[n+]1C | inactive | –
27 | N#Cc1c[nH]cc1-c1cccc2c1OC(F)(F)O2 | – | 1.68 µM (active)
28 | CC(C)=CC1C(C(=O)OCc2coc(Cc3ccccc3)c2)C1(C)C (stereo not given) | inactive | –
29 | Cc1cc(C)nc(Nc2ccccc2)n1 | inactive | –
30 | O=P(O)(O)CCCl | inactive | –
31 | Cc1cnc(C2=NC(C)(C(C)C)C(=O)N2)c(C(=O)O)c1 (stereo not given) | inactive | –
32 | CC(C)(C)C(=O)C(Oc1ccc(Cl)cc1)n1cncn1 (stereo not given) | inactive | –
33 | COc1cc(OC)nc(NC(=O)NS(=O)(=O)c2ncccc2OCC(F)(F)F)n1 | inactive | –
34 | CCOc1nc(F)cc2nc(S(=O)(=O)Nc3c(Cl)cccc3Cl)nn12 | inactive | –
35 | COc1cc(Cl)c(OC)cc1Cl | inactive | –
36 | CCOP(=S)(OCC)Oc1nc(Cl)n(C(C)C)n1 | inactive | –
37 | CCNP(=S)(OC)O/C(C)=C/C(=O)OC(C)C (stereo not given) | inactive | –
38 | CCCN(CC)CC1COC2(CCC(C(C)(C)C)CC2)O1 (stereo not given) | inactive | –
39 | N#Cc1c(Cl)cccc1Cl | inactive | –
40 | Clc1cccc(C(Cl)(Cl)Cl)n1 | inactive | –
